# Values joined by “and” are separate entries in the source; they are usually repeats but may differ in a detail not shown here. Identical values can stand only once. Active and inactive are the calls of the source. How the source made its calls: active means hit-call score of the fitted dose curve at least 0.9, where 1 is the maximum; inactive means score below 0.9.
# Assay: APR_HepG2_MitoMass_1hr: Apredica 1-hour HepG2 Assay for Mitochondrial Mass (AID 2282674)
# Settings: high-content imaging, actives raise or lower the signal
# Experimental: APR_HepG2_1hr is a cell-based, multiplexed-readout assay that uses HepG2, a human liver cell line, with measurements taken at 1 hour after chemical dosing in a 384-well plate.APR_HepG2_MitoMass_1hr is one of 10 assay component(s) measured or calculated from the APR_HepG2_1hr assay. It is designed to make measurements of cell phenotype, a form of morphology reporter, as detected with fluorescence intensity signals by HCS Fluorescent Imaging technology.Data from the assay component APR_HepG2_MitoMass_1hr was analyzed into 1 assay endpoint. This assay endpoint, APR_HepG2_MitoMass_1hr, was analyzed with bidirectional fitting relative to DMSO as the negative control and baseline of activity. Using a type of morphology reporter, gain or loss-of-signal activity can be used to understand changes in the signaling. Furthermore, this assay endpoint can be referred to as a primary readout, because this assay has produced multiple assay endpoints where this one serves a signaling function. To generalize the intended target to other relatable targets, this assay endpoint is annotated to the cell morphology intended target family, where the subfamily is organelle conformation.
# Cells were treated with dimethyl sulfoxide (DMSO) as a solvent control at a final concentration of 0.5% v/v or with compounds in DMSO with a resulting final DMSO concentration of 0.5% v/v. Compound treatment was done at concentrations of 0.39, 0.78, 1.56, 3.12, 6.24, 12.5, 25, 50, 100, and 200 uM in duplicate on each plate. Cells were treated with compounds for 1, 24, or 72 hr. Carbonyl […] m-chloro-phenylhydrazone (CCCP) and taxol were used as positive controls for mitochondrial function and cytoskeletal stability, respectively; DMSO served as the negative control for this experiment. Cells were fixed by the direct addition of 50 uL formaldehyde in Hank's Balanced Salt Solution (HBSS) to a final concentration of 3.7%. After incubation in the fixation medium for 30 min at room temperature (293-298 K), cells were rinsed twice with HBSS and treated with cell permeabilization buffer (16 uL of 0.5% Triton X-100) for 10 min at room temperature (293-298 K) before labeling. For mitochondrial membrane potential and mitochondrial measurements, pre-fixed cells were incubated with 50 uL of MitoTracker Red CMXRos (Invitrogen) at a concentration of 250 nM for 30 min before fixation. In the remaining cases, post-fixed cells were labeled by incubation with a multiplexed mixture of primary antibodies in HBSS for 60 min at room temperature (293-298 K) to detect immunoreactivity of c-Jun (1:500), phospho-histone H3 (1:100), phospho-histone H2A.x (1:200), p53 (1:400), alpha-tubulin (1:200) and Hoechst 33342 (2 ug/mL). Cells were labeled for multiplexed imaging on two separate plates: a) Hoechst 33342, MitoTracker Red, phospho-histone H3, and alpha-tubulin, and b) Hoechst 33342, phospho-histone H2A.x, and c-Jun. A final rinse with HBSS (50 uL) was performed before analysis. The primary and secondary antibodies for the proteins were phospho-histone H3 (rabbit anti-phospho-histone H3 and FITC-donkey anti-rabbit IgG), phospho-histone H2A.x (mouse anti-phospho-histone H2A.x and FITC-donkey anti-mouse IgG), c-Jun (rabbit anti-phospho-c-Jun and Cy3-donkey anti-rabbit IgG), p53 (sheep anti-p53 and Cy5-donkey anti-sheep IgG), alpha-tubulin (mouse anti-alpha-tubulin and Cy5-donkey anti-mouse IgG). These antibodies are available as the CellCiphr HepG2 assay kit (Millipore).Digital images of each well were captured using a Cellomics ArrayScan VTI (Thermo Scientific Cellomics) (0.8 NA objective, 0.63x optical coupler, and XF-93 filter set) at 20x magnification. The images were acquired using the autofocus feature of the ArrayScan instrument, which entails the following steps. First, the camera focuses on channel 1 (Hoechst 33342), where nuclei are identified. Second, a Z offset of 1 um is used for capturing mitochondria (MitoTracker Red). Third, a Z offset of -2 um is used for capturing the cytoskeleton (tubulin). […]
SMILES,outcome,AC50
CO/C=C(/C(=O)OC)c1ccccc1Oc1cc(Oc2ccccc2C#N)ncn1,inactive,
C#CCOS(=O)OC1CCCCC1Oc1ccc(C(C)(C)C)cc1 (stereo not given),inactive,
CCc1nn(C)c(C(=O)NCc2ccc(C(C)(C)C)cc2)c1Cl,inactive,
CCNc1nc(Cl)nc(NCC)n1,inactive,
CCCCOC(=O)c1ccccc1C(=O)OCCCC,inactive,
O=C(O)c1nc(Cl)ccc1Cl,inactive,
Cc1c(F)c(F)c(COC(=O)C2C(/C=C(\Cl)C(F)(F)F)C2(C)C)c(F)c1F (stereo not given),inactive,
COc1ccc(C(c2ccc(OC)cc2)C(Cl)(Cl)Cl)cc1,inactive,
C=CCC1=C(C)C(OC(=O)C2C(C=C(C)C)C2(C)C)CC1=O (stereo not given),inactive,
CCOc1cc(Oc2ccc(C(F)(F)F)cc2Cl)ccc1[N+](=O)[O-],inactive,
CCON=C(CC)C1=C(O)CC(c2c(C)cc(C)cc2C)CC1=O (stereo not given),inactive,
O=C(Nc1ccccc1)Nc1ccnc(Cl)c1,inactive,
CCCCNC(=O)n1c(NC(=O)OC)nc2ccccc21,inactive,
Cc1ccc(-c2c(Cl)nc(C#N)n2S(=O)(=O)N(C)C)cc1,inactive,
CN(C)C(=S)SSC(=S)N(C)C,inactive,
N#Cc1nn(-c2c(Cl)cc(C(F)(F)F)cc2Cl)c(N)c1S(=O)C(F)(F)F (stereo not given),inactive,
OC(c1ccc(Cl)cc1)(c1cncnc1)c1ccccc1Cl (stereo not given),inactive,
COC(=O)C=C(C)OP(=O)(OC)OC,inactive,
CS/C(C)=N/OC(=O)N(C)SN(C)C(=O)O/N=C(\C)SC,inactive,
CCCN(CCC)c1c([N+](=O)[O-])cc(S(N)(=O)=O)cc1[N+](=O)[O-],inactive,

SMILES,outcome,AC50
N#Cc1cc(Br)c(O)c(Br)c1,inactive,
CC1COC(Cn2cncn2)(c2ccc(Oc3ccc(Cl)cc3)cc2Cl)O1 (stereo not given),inactive,
COc1cnc(OC)n2nc(NS(=O)(=O)c3c(OCC(F)F)cccc3C(F)(F)F)nc12,inactive,
CCCC1COC(Cn2cncn2)(c2ccc(Cl)cc2Cl)O1 (stereo not given),inactive,
CON(C)C(=O)Nc1ccc(Cl)c(Cl)c1,inactive,
Cc1cc(Cl)ccc1OCC(=O)O,inactive,
CCOP(=S)(OCC)SCn1c(=O)oc2cc(Cl)ccc21,inactive,
CC(C)Oc1cc(-n2nc(C(C)(C)C)oc2=O)c(Cl)cc1Cl,inactive,
CCCCNC(=O)OCC#CI,,47.8 µM (active) and 60.6 µM (active)
CC(C)C1(C)N=C(c2nc3ccccc3cc2C(=O)O)NC1=O (stereo not given),inactive,
CC(Oc1ccc(Cl)cc1Cl)C(=O)O (stereo not given),inactive,
CCOC(=O)C(Cl)Cc1cc(-n2nc(C)n(C(F)F)c2=O)c(F)cc1Cl (stereo not given),inactive,
COC(=O)C(C)Oc1ccc(Oc2ccc(Cl)cc2Cl)cc1 (stereo not given),inactive,
O=C(O)COc1nc(Cl)c(Cl)cc1Cl,inactive,
CCOC(=O)CC(SP(=S)(OC)OC)C(=O)OCC (stereo not given),inactive,
Oc1ccccc1-c1ccccc1,inactive,
COc1nc(C)nc(NC(=O)NS(=O)(=O)c2ccccc2CCC(F)(F)F)n1,inactive,
COP(N)(=O)SC (stereo not given),inactive,
CCNc1nc(Cl)nc(NC(C)C)n1,inactive,
COc1nc(C)nc(NC(=O)NS(=O)(=O)c2ccccc2Cl)n1,inactive,

# From PubChem BioAssay (EPA / NIEHS)
